Test results published in PubChem BioAssay (Tox21).
Results filed as inconclusive are left out. Active and inactive are the calls of the source. Unless noted, the call rests on the fitted dose curve; in most records, active means well fitted curve in the direction sought with a large enough effect in the repeat runs; inconclusive means weak or mixed curves; inactive means no such curve, though single readings can be large; an effect the other way counts as inactive or inconclusive.

Key:
[1] = qHTS assay to identify small molecule antagonists of the estrogen related receptor signaling pathway with the pleiotropic PPARgamma coactivator (PGC) from Tox21 10K library - cell viability counter screen (AID 1224840; active means well fitted cell-killing curve with a large enough effect in the repeat runs, not every such curve was filed as active; further: nearly all actives have a fitted effect of over 40% in size)
In short: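 Viability counter screen, PGC/ERR cells: 17.5 h compound exposure at 37 C, CellTiter-Fluor fluorescence endpoint.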

[2] = qHTS assay to identify small molecule antagonists of the estrogen related receptor signaling pathway with the pleiotropic PPARgamma coactivator (PGC) from Tox21 10K library (AID 1224841; call rule not given here; further: series mostly up to about 92 µM; actives are mostly falling curves and most rising ones were filed inactive; nearly all actives have a fitted effect of over 50% in size)
In short: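 In the PGC/ERR line, DMSO solutions of test chemicals are pin-delivered to 2,000 cells/well six hours after dispensing. Following eighteen hours' incubation, One-Glo reagent is added and luminescence recorded.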

[3] = qHTS assay to identify small molecule agonists of the estrogen related receptor signaling pathway with the pleiotropic PPARgamma coactivator (PGC) from Tox21 10K library (AID 1224842); further: nearly all actives have a fitted effect of over 15% in size
In short: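 Luminescence from One-Glo (30 min, room temperature) measured after PGC/ERR cells had 18 h at 37 C with pinned compound (23 nL in DMSO). Cells had been seeded at 2,000 per well and pre-incubated 6 h.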

[4] = target: Thyrotropin receptor (Homo sapiens) (UniProt P16473); assay: qHTS assay to identify small molecule agonists of the thyroid stimulating hormone receptor (TSHR) signaling pathway (AID 1224843; calls by dose curve; further: nearly all actives have a fitted effect of over 45% in size)
Chain of Thyrotropin receptor (Homo sapiens) (P16473 whole entry, looked up): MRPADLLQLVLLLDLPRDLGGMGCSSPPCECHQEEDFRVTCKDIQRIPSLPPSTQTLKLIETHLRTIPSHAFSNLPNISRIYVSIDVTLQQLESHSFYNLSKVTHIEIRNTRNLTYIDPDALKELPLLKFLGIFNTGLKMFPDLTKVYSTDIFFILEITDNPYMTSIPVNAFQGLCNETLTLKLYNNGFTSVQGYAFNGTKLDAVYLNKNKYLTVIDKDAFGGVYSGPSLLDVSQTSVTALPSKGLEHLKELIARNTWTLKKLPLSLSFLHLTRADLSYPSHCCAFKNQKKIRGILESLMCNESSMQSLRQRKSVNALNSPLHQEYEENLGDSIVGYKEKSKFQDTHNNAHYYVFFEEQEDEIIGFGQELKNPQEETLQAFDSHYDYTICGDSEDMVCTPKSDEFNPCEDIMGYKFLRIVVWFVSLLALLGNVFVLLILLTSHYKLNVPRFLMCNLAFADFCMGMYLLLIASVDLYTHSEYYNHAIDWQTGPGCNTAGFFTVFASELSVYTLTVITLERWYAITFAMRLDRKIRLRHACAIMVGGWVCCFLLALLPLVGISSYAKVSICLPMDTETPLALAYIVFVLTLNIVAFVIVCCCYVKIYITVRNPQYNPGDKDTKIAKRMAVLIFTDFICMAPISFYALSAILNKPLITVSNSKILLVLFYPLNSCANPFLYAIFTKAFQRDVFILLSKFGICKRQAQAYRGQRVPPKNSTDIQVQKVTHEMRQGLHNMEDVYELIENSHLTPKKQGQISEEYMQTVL
In short: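 A cell-based cAMP HTRF format was run in TSHR-transfected HEK293 cells, 800 per well. Treatment: 30 min, room temperature. Detection: 1 h with labelled cAMP and anti-cAMP cryptate. Concentration-response over 15 points, three replicates.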

[5] = qHTS assay to identify small molecule agonists of H2AX (AID 1224845; active means well fitted activation curve with a large enough effect in the signal ratio in the repeat runs, not every such curve was filed as active; the % refers to the signal ratio)
In short: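 Phospho-H2AX Ser139 measured by HTRF (ex 320 nm; em 665 and 620 nm) after 24 hr antibody incubation. Compounds, 15 concentrations, 0.76% DMSO, were applied to CHO-K1 cells for 3hr at 37C before lysis.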

[6] = qHTS assay to identify small molecule agonists of the hypoxia (HIF-1) signaling pathway (AID 1224846; active means well fitted activation curve with a large enough effect in the signal ratio in the repeat runs, not every such curve was filed as active; the % refers to the signal ratio)
In short: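 In ME-180 cells bearing an HRE-bla construct, 17 h treatment with DMSO-dissolved compounds at 37C was followed by CCF4-AM loading to quantify reporter induction.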

[7] = qHTS assay to identify small molecule agonists of H2AX - cell viability counter screen (AID 1224847; calls by dose curve; further: nearly all actives have a fitted effect of over 30% in size; further: potency means the concentration at half of the fitted maximal effect; on activity change, negative = cytotoxicity: top concentration of the series differs between compounds)
In short: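 Compounds tested at 15 concentrations were incubated 3 hr at 37C with wild-type CHO-K1 cells; cellular ATP-based luminescence (CellTiter-Glo) indicated viability.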

[8] = qHTS assay to identify small molecule antagonists of the estrogen related receptor (ERR) signaling pathway from Tox21 library (AID 1224848); further: nearly all actives have a fitted effect of over 50% in size
In short: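 ERR cell line, 2,000 cells/well. 6 h settle, then compound (DMSO) added; 18 h at 37 C; ONE-Glo luminescence after 30 min RT.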

[9] = qHTS assay to identify small molecule agonists of the estrogen related receptor (ERR) signaling pathway from Tox21 library (AID 1224849; calls by dose curve; further: nearly all actives have a fitted effect of over 15% in size)
In short: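 Reporter cells (ERR, NTP source) treated with Tox21 10K compounds 18 h, 37 C. Readout: ONE-Glo luminescence, 30 min RT.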

[10] = qHTS RealTime-Glo MT Cell Viability Assay in HepG2 cells - 24 hour (AID 1224867); further: nearly all actives have a fitted effect of over 50% in size
In short: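 Compound treatment began 5 h after plating HepG2 cells (600/well) with NanoLuc luciferase and prosubstrate. Plates stayed at 37 C for 40 h; luminescence was captured at six time points, 0 h through 40 h.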

[11] = qHTS RealTime-Glo MT Cell Viability Assay in HEK293 cells - 32 hour (AID 1224868); further: top concentration of the series differs between compounds; nearly all actives have a fitted effect of over 50% in size
In short: (§1)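 Quantitative high-throughput screen of the Tox21 10K library in HEK293: cells and RealTime-Glo reagents plated together, compound added at 5 h, luminescence monitored through 40 h at 37 C.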

[12] = A CellTox Green Cytotoxicity Assay to monitor cytotoxicity in HEK293 cells - 0 hour (AID 1224869); further: nearly all actives have a fitted effect of over 50% in size
In short: (§2)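 Homogeneous no-lysis format: HEK293 cell suspension mixed with CellTox Green reagent, seeded, incubated 5 h at 37 C/5% CO2, then dosed by pintool with compound in DMSO.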

[13] = qHTS RealTime-Glo MT Cell Viability Assay in HepG2 cells - 40 hour (AID 1224870); further: nearly all actives have a fitted effect of over 50% in size
In short: (§3)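 Real-time viability: cells seeded at 600 per well together with NanoLuc and cell-permeant prosubstrate, compounds added after 5 h incubation. Luminescence tracked at 0, 8, 16, 24, 32 and 40 h of exposure.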

[14] = A CellTox Green Cytotoxicity Assay to monitor cytotoxicity in HEK293 cells - 40 hour (AID 1224871); further: nearly all actives have a fitted effect of over 45% in size
In short: as §2

[15] = qHTS RealTime-Glo MT Cell Viability Assay in HEK293 cells - 16 hour (AID 1224872)
In short: as §1

[16] = qHTS RealTime-Glo MT Cell Viability Assay in HepG2 cells - 8 hour (AID 1224873); further: nearly all actives have a fitted effect of over 55% in size
In short: as §3

[17] = qHTS RealTime-Glo MT Cell Viability Assay in HEK293 cells - 40 hour (AID 1224874); conditions: RealTime-Glo luminescence; max response: hits give low values; further: nearly all actives have a fitted effect of over 50% in size
In short: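 Measured as luminescence from the same continuously cultured HEK293 wells at successive time points (0, 8, 16, 24, 32, 40 h) after compound addition. Reagent present from seeding; dosing at 5 h; incubation 37 C.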

[18] = A CellTox Green Cytotoxicity Assay to monitor cytotoxicity in HEK293 cells - 24 hour (AID 1224875); further: series mostly up to about 77 µM; nearly all actives have a fitted effect of over 45% in size
In short: as §2

[19] = target: Nuclear receptor subfamily 1 group I member 3 (Homo sapiens) (UniProt Q14994); assay: qHTS assay to identify small molecule agonists of the constitutive androstane receptor (CAR) signaling pathway (AID 1224839); further: nearly all actives have a fitted effect of over 15% in size; further: potency means the concentration at half of the fitted maximal effect;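 on activation: HepG2 cells stably carrying human CAR and a CYP2B6 luciferase reporter; series mostly up to about 92 µM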
Chain of Nuclear receptor subfamily 1 group I member 3 (Homo sapiens) (Q14994 whole entry, looked up): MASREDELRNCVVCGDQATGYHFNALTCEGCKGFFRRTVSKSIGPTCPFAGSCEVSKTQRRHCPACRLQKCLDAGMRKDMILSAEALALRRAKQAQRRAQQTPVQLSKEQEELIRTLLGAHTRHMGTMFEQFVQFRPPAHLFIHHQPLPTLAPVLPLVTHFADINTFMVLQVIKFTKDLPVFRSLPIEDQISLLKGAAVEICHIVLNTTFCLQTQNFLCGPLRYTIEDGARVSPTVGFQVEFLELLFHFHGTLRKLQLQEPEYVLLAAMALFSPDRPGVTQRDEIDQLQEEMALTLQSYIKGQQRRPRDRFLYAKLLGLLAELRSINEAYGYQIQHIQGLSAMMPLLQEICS
In short: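 Compounds tested at 15 concentrations on HepG2 cells stably harbouring hCAR and CYP2B6-2.2kb reporter constructs, co-treated with PK11195 (0.75 uM final), 24 h at 37 C; luminescent reporter signal quantified.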

[20] = qHTS assay to identify small molecule agonists of the hypoxia (HIF-1) signaling pathway - cell viability counter screen (AID 1224844; calls by dose curve; further: nearly all actives have a fitted effect of over 50% in size)
In short: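 Same wells as the HIF-1 reporter screen; ME-180 cells carrying HRE-bla, 17 hr treatment at 37C; CellTiter-Glo luminescence read after 30 min at room temperature.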
On the % scale 0 is the no-effect control and ±100 the full control effect.

CCCCCCCCCCCCCCCCI
inactive: viability change, negative = cytotoxic [1] -0.222% [at 19 µM] | activity, negative = inhibition [2] -7.26% [at 19 µM] | activation [3] -1.58% [at 19 µM] | activation [4] -19.7% [at 19 µM] | activation (H2AX phosphorylation) [5] 0.0964% [at 31.6 µM] | activation [6] 0.543% [at 15.8 µM] | activity change, negative = cytotoxicity [7] -0.0372% [at 31.6 µM] | activity, negative = inhibition [8] 4.33% [at 19 µM] | activity change, positive = activation [9] 2.23% [at 19 µM] | activity change, negative = cytotoxicity [10] -1.23% [at 15.8 µM] | activity change, negative = cytotoxic [11] -10.5% [at 15.8 µM] | cytotoxicity [12] 0.206% [at 15.8 µM] | activity change, negative = cytotoxic [13] 17.3% [at 15.8 µM] | cytotoxicity increase [14] -8.08% [at 15.8 µM] | activity change, negative = cytotoxicity [15] -6.59% [at 15.8 µM] | viability change, negative = cytotoxic [16] -19.7% [at 15.8 µM] | max response [17] -10.6% | activity change [18] -5.96% [at 15.8 µM, hits give high values]

Nc1ccc(S(=O)(=O)Nc2ccccn2)cc1
inactive: Potency [19] | outcome [1] | outcome [20] | outcome [5] | Potency [7] | Potency [12] | outcome [13] | Potency [14] | Potency [15] | outcome [16] | max response [17] -4.15% | Potency [18]

NC(=O)NNC(N)=O
inactive: outcome [1] | Potency [2] | outcome [3] | outcome [4] | outcome [20] | outcome [5] | outcome [6] | Potency [7] | Potency [8] | outcome [9] | outcome [10] | Potency [11] | Potency [12] | outcome [13] | Potency [14] | Potency [15] | outcome [16] | max response [17] 19.6% | Potency [18]

COc1ccc(N=Nc2cc(C)c(N=Nc3ccc(S(=O)(=O)O)cc3)cc2OC)cc1
active: Potency [7] 101 µM
inactive: Potency [19] | outcome [5] | outcome [6] | outcome [10] | outcome [13] | Potency [14] | Potency [15] | outcome [16] | max response [17] -2.91% | Potency [18]

COc1cc([N+](=O)[O-])ccc1N
inactive: Potency [19] | outcome [4] | outcome [20] | outcome [5] | outcome [6] | Potency [7] | outcome [10] | Potency [11] | Potency [12] | outcome [13] | Potency [14] | Potency [15] | outcome [16] | max response [17] -15.5% | Potency [18]

CC(=O)c1ccc(OCC(=O)N2CCCCC2)cc1
inactive: Potency [2] | outcome [3] | outcome [4] | outcome [5] | outcome [6] | Potency [7] | Potency [8] | outcome [10] | Potency [11] | Potency [12] | outcome [13] | Potency [14] | max response [17] 1.3% | Potency [18]
active: Potency [19] 18.8 µM

CCC(C)(C)C1CCC(=O)CC1
inactive: outcome [1] | Potency [2] | outcome [3] | outcome [4] | outcome [20] | outcome [5] | outcome [6] | Potency [7] | Potency [8] | outcome [9] | outcome [10] | Potency [12] | outcome [13] | Potency [14] | Potency [15] | outcome [16] | max response [17] 7.65% | Potency [18]

COc1cc(C=O)ccc1OC(=O)C(C)C
inactive: outcome [1] | Potency [2] | outcome [3] | outcome [4] | outcome [20] | outcome [5] | outcome [6] | Potency [7] | Potency [8] | outcome [9] | outcome [10] | Potency [11] | Potency [12] | outcome [13] | Potency [14] | Potency [15] | outcome [16] | max response [17] -2% | Potency [18]

Nc1cc(Cl)cc(S(=O)(=O)O)c1O
inactive: Potency [19] | outcome [1] | outcome [20] | outcome [6] | Potency [7] | outcome [10] | Potency [11] | Potency [12] | outcome [13] | Potency [14] | Potency [15] | outcome [16] | max response [17] -4.63%

Nc1ccc(C(=O)OCC(O)CO)cc1 (stereo not given)
inactive: Potency [19] | Potency [2] | outcome [3] | outcome [4] | outcome [20] | outcome [5] | outcome [6] | Potency [7] | Potency [8] | outcome [9] | outcome [10] | Potency [11] | Potency [12] | outcome [13] | Potency [14] | Potency [15] | outcome [16] | max response [17] 2.88% | Potency [18]

CC(=O)N1CCN(c2ccc(O)cc2)CC1
inactive: Potency [19] | outcome [4] | outcome [20] | outcome [6] | Potency [7] | outcome [10] | Potency [11] | Potency [12] | outcome [13] | Potency [14] | Potency [15] | outcome [16] | max response [17] 7.56% | Potency [18]

CC(C)(c1ccc(Oc2ccc3c(c2)C(=O)OC3=O)cc1)c1ccc(Oc2ccc3c(c2)C(=O)OC3=O)cc1
inactive: Potency [19] | outcome [3] | outcome [4] | outcome [20] | outcome [5] | outcome [6] | Potency [8] | outcome [9] | outcome [10] | Potency [11] | Potency [12] | outcome [13] | Potency [14] | Potency [15] | outcome [16] | max response [17] 19.4% | Potency [18]

CC(C)SCc1ccco1
inactive: outcome [1] | Potency [2] | outcome [3] | outcome [20] | outcome [5] | outcome [6] | Potency [7] | Potency [8] | outcome [9] | outcome [10] | Potency [11] | Potency [12] | outcome [13] | Potency [14] | Potency [15] | outcome [16] | max response [17] 4.71% | Potency [18]

OC[C@@H](O)[C@H](O)[C@@H](O)[C@@H](O)CO
inactive: outcome [1] | Potency [2] | outcome [3] | outcome [20] | outcome [5] | outcome [6] | Potency [7] | Potency [8] | outcome [9] | outcome [10] | Potency [11] | Potency [12] | outcome [13] | Potency [14] | Potency [15] | outcome [16] | max response [17] 0.901% | Potency [18]

FC(F)(F)c1ccc(Cl)cc1Cl
inactive: outcome [1] | Potency [2] | outcome [3] | outcome [4] | outcome [20] | outcome [5] | outcome [6] | Potency [7] | Potency [8] | outcome [9] | outcome [10] | Potency [11] | Potency [12] | outcome [13] | Potency [14] | outcome [16] | max response [17] 6.78% | Potency [18]

CC(C)COC(=O)CC(C(=O)OCC(C)C)S(=O)(=O)O (stereo not given)
inactive: Potency [19] | outcome [1] | outcome [20] | outcome [5] | outcome [6] | Potency [11] | Potency [12] | outcome [13] | Potency [14] | max response [17] -3.15% | Potency [18]
